Screens: PubChem BioAssay, several laboratories
Shown are actives, neighbours in structure and some others; about 3.6% of the full set was active somewhere.
A3G deaminase = APOBEC3G DNA deaminase inhibitors, primary screen, biochemical, fluorescence, single-stranded DNA substrate, uHTS | DNA dC->dU-editing enzyme APOBEC-3G (Homo sapiens), Q9HC16 | recombinant A3G, ssDNA deamination FAM/TAMRA fluorescence | inhibition, % at 20 µM | actives 0.28% (n = 330,000) | AID 493012, 2011;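 active = inhibition of at least 40% at 20 µM, with no more than 30% in the related APOBEC3A deaminase screen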;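 also: plate controls were DMSO wells with A3G for no effect and wells lacking A3G enzyme for full effect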
Target sequence (Q9HC16 whole entry, looked up): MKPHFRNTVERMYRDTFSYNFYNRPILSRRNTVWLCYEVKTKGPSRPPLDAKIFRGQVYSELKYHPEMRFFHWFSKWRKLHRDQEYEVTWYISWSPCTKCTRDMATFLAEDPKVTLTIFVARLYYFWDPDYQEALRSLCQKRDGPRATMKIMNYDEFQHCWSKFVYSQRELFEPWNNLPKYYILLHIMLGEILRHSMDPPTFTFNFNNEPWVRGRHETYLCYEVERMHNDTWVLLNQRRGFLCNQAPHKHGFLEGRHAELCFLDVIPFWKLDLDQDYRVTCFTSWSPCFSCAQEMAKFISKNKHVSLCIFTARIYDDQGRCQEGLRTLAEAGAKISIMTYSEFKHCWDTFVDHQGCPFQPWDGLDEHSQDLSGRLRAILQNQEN
esBAF inh = Bmi1 luciferase reporter increase in mESCs, primary screen, esBAF inhibitor project, mouse ES cells, Bmi1 luciferase knock-in, single point | 24 h; 100% = twice the neutral-well signal | reporter increase, % at 12.5 µM | actives 2% (n = 350,000) | AID 602393, 2012; in the data active = activation above about 40%;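 also: 0% = median of the plate's neutral control wells and 100% = double that signal; a rise in the Bmi1 reporter signal indicates esBAF inhibition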
PHOSPHO1 inh = PubChem AID 1565 | inhibition, % at 13.3 µM | recombinant PHOSPHO1, absorbance phosphatase assay | actives 1.1% (n = 290,000); in the data active = inhibition above about 60%
MITF TRPM1 HTS = activators of MITF-driven TRPM1 promoter reporter, primary screen, cell-based, SK-MEL-5, luciferase, single point. SK-MEL-5 TRPM1-promoter luciferase, 24 h; % of positive control, neutral wells = 0. activation, % at 12.5 µM. actives 0.75% (n = 300,000);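 active = mean activation of at least 80% with every replicate also reaching 80%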;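 also: 0% = neutral control wells and 100% = parthenolide positive control wells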
A3A deaminase = APOBEC3A ssDNA deaminase inhibitors, primary screen, selectivity assay for APOBEC3G inhibitor project, biochemical, FAM/TAMRA oligo cleavage fluorescence; DNA dC->dU-editing enzyme APOBEC-3A (Homo sapiens), P31941; inhibition, % at 20 µM; recombinant A3A, FAM/TAMRA ssDNA deamination fluorescence; AID 493011, 2011; actives 0.41% (n = 330,000);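 active = at least 40% inhibition at 20 µM here, with at most 30% in a related deaminase screen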;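 also: plate controls were A3A with DMSO for no effect and wells lacking A3A enzyme for full effect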
Wnt act = Wnt/beta-catenin pathway activators, primary screen, cell-based, plate reader, single point; Wnt/beta-catenin reporter cell assay, activator; activation, % at 9.35 µM; actives 1.2% (n = 300,000); AID 743398, 2014; in the data active = activation above about 30%, passing the limit was not always enough;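 also: 0% = neutral control wells and 100% = positive control wells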
An asterisk follows results filed as active; ? = inconclusive; nt = no result shown.

SMILES	A3G deaminase	esBAF inh	PHOSPHO1 inh	MITF TRPM1 HTS	A3A deaminase	Wnt act
O=C(C[C@H]1CC[C@H]2[C@@H](COC[C@H](O)CN2Cc2cc(F)ccc2F)O1)NCc1ccccc1	nt	0	nt	nt	nt	nt
CC(=O)NC12CC3CC(C1)CC(C(=O)Nc1nc4ccc(F)cc4s1)(C3)C2	1	45*	18	5	3	6
CSc1ccccc1-c1nnc(-c2ccc(Cl)cc2Cl)o1	-6	nt	12	78	-1	nt
COc1ccc(C(=O)N2CCN(c3ccccc3)CC2)cc1S(=O)(=O)N1CCOCC1	-8	6	43	10	-5	0
CCn1c(SCC(=O)c2ccc(O)c(O)c2)nnc1-c1ccc(C)cc1	-4	-7	81*	1	2	nt
COc1ccccc1CN1[C@H](CO)[C@@H]2c3ccccc3N(C(=O)C3CCCC3)C[C@@H]21	nt	-4	nt	nt	nt	nt
COc1ccc(NC(=O)N2CCc3ccccc3C2)c(OC)c1	-1	54*	38	17	-2	11
O=C(c1ccco1)N1CCN(c2ncnc3c2oc2ccccc23)CC1	-3	58*	10	nt	-4	nt
CCn1c(NCc2cccs2)nc2ccccc21	-9	7	48	-1	-7	-1
O=C(Nc1ccc(Br)cc1F)c1ccc2nsnc2c1	-1	?	34	129*	-2	21
Nc1ccc(NC(=O)c2cccs2)cc1	-8	nt	26	nt	0	1
CCOc1ccc2nc(SCC(=O)N(C)C3CCS(=O)(=O)C3)[nH]c2c1 (stereo not given)	-5	-3	100*	-13	-2	nt
C[C@H](NC(=O)C[C@H]1C=C[C@H](NC(=O)CN2CCOCC2)[C@H](CO)O1)c1ccccc1	nt	1	nt	nt	nt	nt
Cc1ccc(-c2cc3nc(C)cc(C)n3n2)cc1	-4	60*	15	16	0	16
COc1ccc(OCCOC(=O)c2cccs2)cc1	-5	50*	-14	nt	-1	1
CCOc1ccc(N2C(=O)CC(Sc3nc4ccc(OCC)cc4s3)C2=O)cc1 (stereo not given)	-1	2	nt	48	-2	nt
O=C(O)c1ccccc1NS(=O)(=O)c1ccc(NN=Cc2ccc(F)cc2)c([N+](=O)[O-])c1	-3	nt	nt	5	-1	nt
O=C(Oc1ccc(-c2cnc3ccccc3n2)cc1)c1ccc(Br)o1	-3	12	42	58	1	34*
Oc1ccc(Cl)cc1C=Nc1ccc(Br)cc1	-3	nt	8	-7	0	-2
CCOC(=O)c1[nH]c2ccc(OC)cc2c1NC(=O)c1ccc2c(c1)OCO2	-7	-3	14	-5	-4	-2
O=C(Nc1ccccc1)C1=C[C@@H](C2CC2)C[C@@H](OCc2ccc(CO)cc2)O1	-10	60*	30	5	-5	?
COc1ccc(-c2noc(Cc3ccccc3OC)n2)cc1	-2	?	-2	32	2	nt
O=C(O)c1ccc(N2CCOCC2)c(N2C(=O)C3C4C=CC(C4)C3C2=O)c1 (stereo not given)	1	nt	62*	4	2	-1
CCN(CC)C(NC(=O)Cc1ccccc1)C(Cl)(Cl)Cl (stereo not given)	-3	-4	24	8	-2	40*
N/C(=N\OC(=O)c1cccc(Cl)c1)c1cccnc1	-4	73*	10	18	-3	nt
Nc1c(C(=O)c2ccccc2)sc2nsc(SCCN3CCOCC3)c12	-17	nt	61*	nt	-4	40*
CC1=NN(C(N)=S)C(=O)C1N=Nc1ccccc1C(=O)O (stereo not given)	-5	-1	62*	4	2	2
COc1ccccc1OCC(=O)NCCC1=CCCCC1	-2	nt	19	-3	-2	nt
COc1ccc(C(=O)Nc2cccc(-c3ccc(N4CCOCC4)nn3)c2)cc1	-9	45*	nt	90*	-2	19
COc1ccc(CN(C)C[C@@H]2OCCCC[C@@H](C)Oc3ccc(NS(=O)(=O)c4ccc(OC)cc4)cc3C(=O)N([C@H](C)CO)C[C@H]2C)cc1	nt	-5	nt	nt	nt	nt
